Data taken from PubChem BioAssay AID2289 (National Center for Advancing Translational Sciences (NCATS), 2010).
Out of some 340,000 compounds screened, about 3,300 (0.97%) were called active. Not shown: some 9% with an inconclusive outcome. Calls come from the whole dose curve; as a rule, active = well fitted inhibition curve with a large enough effect; inconclusive = small, poorly fitted or top-dose-only effect, or effect the other way; inactive = flat fitted curve, though single readings scatter. The list shows a part of the results.

experiment: qHTS Assay for Modulators of miRNAs and/or Inhibitors of miR-21; settings: HeLa miR-21-FLuc reporter, luciferase luminescence, 48 h; actives lower the signal; note: nearly all actives have a fitted effect of over 55% in size
Procedure, shortened: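 HeLa miR-21-FLuc reporter line, endogenous miR-21; 2000 cells/well in DMEM/10% FBS; compound titration up to ~40uM final, 48 h, 37 degree Celsius; luciferase detection reagent, 15 min lysis, CCD luminescence.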
Potency is the fitted concentration of half-maximal effect.

Potency, active:
CCOC(=O)/C(C#N)=C/c1ccc(-c2ccccc2)o1 18.5 µM
O=C1C(C=NCCN2CCOCC2)=C(O)c2ccccc21 8.26 µM
COc1ccc(COc2ccc3c(C)cc(=O)oc3c2)cc1 2.33 µM
Cc1ccc(NC(=O)/C(C#N)=C/c2ccc(C)o2)cc1 0.329 µM
Cc1ccccc1NC(=O)c1ccc2ccccc2c1 5.21 µM
C/C(=N\Nc1ccc(Cl)c(C(=O)O)c1)c1cccc([N+](=O)[O-])c1 13.1 µM
Cc1ccccc1C(=O)O/N=C(\N)c1ccncc1 6.56 µM
Cc1ccc(Nc2c(-c3ccc(N4CCOCC4)cc3)nc3cnccn23)cc1 7.36 µM
COc1ccc(-c2nc(C#N)c(NCc3ccco3)o2)cc1 9.27 µM
COc1ccc(CCc2nnc(CCC(=O)NCc3cc(C(C)C)no3)o2)cc1 14.7 µM
O=[N+]([O-])c1ccccc1-c1nc(-c2ccc(Br)o2)no1 1.47 µM
O=C(c1cccc(C(F)(F)F)c1)C1CCCN(C(=O)CN2CCCC2=O)C1 (configuration not stated) 3.29 µM
O=C(O)c1ccc(-c2nnc(-c3ccccc3)o2)cc1 0.329 µM
COc1ccc(-c2csc(N3CCOCC3)n2)cc1OC 5.85 µM
COc1cc(/C=N/Nc2nc3ccccc3s2)ccc1O 2.93 µM
CCN1CCN(Cc2ccc(NC(=O)Nc3ccc(SC)cc3)cc2)CC1 14.7 µM
CC1CCN(c2nc3ccc(C(=O)NCCCN4CCCCC4)cc3s2)CC1 0.0927 µM
N/C(=N\OC(=O)CSc1ccccc1)c1ccncc1 14.7 µM
CCC(=O)Nc1ccc2c(c1)ncn2-c1ccc(C)cc1 5.21 µM
CNC(=O)/C(C#N)=C/c1ccc(-c2ccc(Cl)cc2)o1 4.14 µM
Cc1cccc2nc(=S)n(C(=O)c3ccco3)n12 0.521 µM
Cc1c(C(=O)OC2CCC(C)CC2)[nH]c2c1C(=O)CCC2 (configuration not stated) 0.464 µM
Cc1ccc(/C=N/Nc2cccc(C(=O)O)c2)s1 0.104 µM
Cc1ccc(-c2ccc(/C=N/O)o2)cc1[N+](=O)[O-] 16.5 µM
CCOC(=O)c1snc(C(=O)NC2CCCCC2)c1N 7.36 µM
CC12CN3CCN(CC(C3)/C1=N\NC(=O)c1ccccc1N)C2 10.4 µM
Cc1noc(NS(=O)(=O)c2ccc(N/C=C/C(=O)c3ccc4c(c3)OCO4)cc2)c1C 9.27 µM
O=C(OCc1csc(-c2ccccc2)n1)c1ccc(O)cc1 14.7 µM
Cc1ccc2nc(-c3ccc(NS(=O)(=O)c4ccc(F)cc4)cc3)sc2c1 6.56 µM
CC(=O)Oc1ccc(C(=O)[C@H]2[C@H]3C(=O)N(c4ccc5ccccc5c4)C(=O)[C@H]3[C@@H]3C=CC=NN32)cc1 6.56 µM
O=C(c1cc(-c2cccc(Cl)c2)on1)N1CCCCCC1 4.65 µM
Cc1ccc(-c2nc3cnccn3c2Nc2ccccc2)o1 16.5 µM
CCN(CC)C(=O)c1ccc(-c2cccs2)s1 6.56 µM
O=C(CSc1nnc(-c2ccccn2)o1)Nc1cccc(Cl)c1 1.85 µM
CC(C)c1ccc(NC(=O)C(c2ccccc2)N2CC(=O)Nc3ccccc32)cc1 (configuration not stated) 13.1 µM
C1=Nc2ccccc2CN1c1ccccc1 5.85 µM
CC(=O)C(C)Oc1ccc2c3c(c(=O)oc2c1)CCCCC3 (configuration not stated) 2.93 µM
O=C(N/N=C/c1ccccc1[N+](=O)[O-])c1cccs1 2.93 µM
C(=N\N=C\c1cccs1)/c1cccs1 5.21 µM
CCn1cnc2cc(NCc3ccc(C)cc3)ccc21 5.21 µM
COc1ccc(/C=C/c2ccncc2)cc1OC 16.5 µM
CC(C)(C)c1ccc(/C=C/C(=O)Nc2nncs2)cc1 0.369 µM
CCc1ccc(CNc2ccc3c(c2)ncn3CC)cc1 5.21 µM
Fc1cccc(/C=N/NC(=S)Nc2ccccc2Cl)c1 4.65 µM
Cc1cccc2nc(COc3ccc4ccccc4c3Br)cn12 2.07 µM
Cc1ccc(C(=O)Cc2nnc(C)s2)cc1 4.14 µM
Cc1ccc(OCCCSc2ncccn2)cc1C 14.7 µM
COc1ccc(NC(=O)CSc2nnc(NC(=O)Nc3ccc(OC)cc3)s2)cc1 0.826 µM
COc1c2c(cc3oc(=O)ccc13)OC(C)(C)C=C2 18.5 µM
O=C(Nc1ccccc1F)C(=O)Nc1cccc2ccccc12 3.29 µM
Cc1nn(-c2nc3ccccc3[nH]2)c(N)c1-c1ccccc1 0.414 µM
CNC(=O)c1c(NC(=O)c2nc3ccccc3s2)sc2c1CCC2 1.31 µM
Cc1ccc(NC(=O)Nc2ccc3c(c2)nc(C)n3C)cc1C 1.17 µM
CSc1nc(N)nc(SCC(=O)OC(C)C)c1C#N 13.1 µM
O=C(NCc1csc(-c2cccs2)n1)C1CCCCC1 5.21 µM
COCc1cc(C)nc2sc(C(=O)Nc3ccccc3F)c(N)c12 18.5 µM
COc1ccc2nc3sc(C(=O)NCc4cccs4)c(N)c3cc2c1 1.31 µM
O=C(Nc1ncccc1Cl)c1cc2ccccc2o1 0.656 µM
CC1CCC/C(=C\Nc2ccc(C(=O)O)cc2)C1=O (configuration not stated) 0.585 µM
O=C(CSc1nnc(C2CCCCC2)o1)Nc1ccccc1Cl 7.36 µM
COc1ccc2cc(-c3ccn[nH]3)ccc2c1 0.927 µM
Fc1cc(Br)ccc1COc1ccc(-c2nnco2)cc1 7.36 µM
Cc1ccc(CNc2ccc3c(c2)ncn3C(C)C)cc1 3.29 µM
c1ccc(CCc2nc3ccccc3[nH]2)cc1 9.27 µM
O=C(NC(=S)Nc1ccccc1C(=O)O)c1ccc(-c2ccc(Br)cc2)o1 11.7 µM
CC(=O)c1c(C)[nH]c(C(=O)Nc2ccc(Cl)cc2F)c1C 2.07 µM
Cc1nn(C)cc1/C=C/C(=O)c1ccc(O)cc1 13.1 µM
Cc1cc(N2CCOCC2)n2ncc(-c3ccccc3Cl)c2n1 1.65 µM
N/C(=N\OC(=O)CCC1CCCC1)c1ccccn1 3.29 µM
O=C(/C=C/Nc1ccccc1O)c1ccco1 18.5 µM
Nc1nnnn1/N=C/c1ccc(N2CCCCC2)c([N+](=O)[O-])c1 16.5 µM
Cc1ccccc1-c1nnc(-c2ccc(Cl)cc2)o1 2.07 µM
CNc1cccc2c1C(=O)c1ccccc1C2=O 11.7 µM
O=C(Cn1cccc1C(=O)c1ccccc1)NCc1ccccc1Cl 11.7 µM
CCn1nccc1C(=O)Nc1ccc(Cl)c(Cl)c1 8.26 µM
Clc1ccccc1-c1nc2ccccc2[nH]1 1.31 µM
CC1CCCCN1C(=O)c1cc2c(=O)n3ccccc3nc2s1 (configuration not stated) 16.5 µM
O=C(/C=C/c1cccs1)c1ccc(NC(=O)c2ccccc2F)cc1 13.1 µM
CSc1nnc(-c2cc3c(s2)-c2ccccc2CC3)o1 1.17 µM
Cc1cc(N2CCN(C)CC2)nc2ccc(NC(=O)Nc3ccccc3Cl)cc12 0.585 µM
Cc1nc2c(-c3ccccc3)cnn2c(N2CCOCC2)c1C 2.33 µM
CCn1c(SCC(=O)O)nnc1-c1ccccc1OC 3.29 µM
CNc1ccccc(-c2ccc3cc4c(cc3n2)OCO4)c1=O 2.61 µM
COc1cc(C(C)=O)ccc1Oc1ncnc2c1cnn2-c1ccc(F)cc1 4.14 µM
COc1nc(Nc2cccc(C(F)(F)F)c2)nc(OC)n1 14.7 µM
COc1ccc(/C(C)=N/Nc2nncc3ccccc23)cc1 0.826 µM
Cc1cn2c(=O)cc(COC(=O)c3cccc(NC(=O)COc4ccccc4Cl)c3)nc2s1 0.329 µM
Cc1ccccc1NC(=O)c1ccc2c(c1)N(C)CCS2 3.69 µM
c1cnc(SCCOc2cccc3ccccc23)nc1 3.29 µM
Cc1cc(C(=O)COC(=O)c2cc(Cl)ccc2N)c(C)n1Cc1ccco1 2.93 µM
CNc1nn(-c2cccc(Cl)c2)nc1N 4.47 µM
C/C(=N\Nc1nncc2ccccc12)c1ccc(OCC(=O)N(C)C)cc1 4.65 µM
Cc1ccc(Nc2nc(N)c([N+](=O)[O-])c(NCc3ccco3)n2)cc1 18.5 µM
S=C(N/N=C/c1ccc(Cl)cc1)N1CCOCC1 9.27 µM
Cc1ccc(-n2nnc(-c3ccnc4ccccc34)n2)cc1 1.85 µM
COc1ccc(-c2nc(C#N)c(NCC3CCCO3)o2)cc1OC (configuration not stated) 14.7 µM
CC1CCN(C(=O)c2cc(-c3ccco3)on2)CC1 3.69 µM
Cc1ccc(OCC(=O)Nc2cccc(C(=O)OCc3cc(=O)n4nc(C)sc4n3)c2)cc1 0.736 µM
CCOC(=O)c1cccc(COC(=O)c2cccc(-c3nnc(-c4ccccc4)o3)c2)c1 5.85 µM
CCCCNC(=O)c1cccc(NC(=O)c2nsc3ccccc23)c1 2.93 µM
c1csc(CSc2nnc3sc4ccccc4n23)c1 8.26 µM
c1ccc2sc(Nc3nc4cc5c(cc4s3)OCO5)nc2c1 3.69 µM
Cc1nc2scc(-c3ccccc3)c2c(=O)n1N=C1C=CC(=O)C=C1 10.4 µM
Cc1ccc(OCCSc2nc(N)cc(N)n2)cc1 4.65 µM
O=C(/C=C/c1ccc(F)cc1)NC(=S)N1CCN(c2ccccn2)CC1 13.1 µM
CCCNC(=O)c1cc(-c2ccco2)on1 3.69 µM
Cn1cccc1CC(=O)N/N=C/c1ccc(C(C)(C)C)cc1 10.4 µM
